According to PubChem BioAssay (NCATS):
Records with an inconclusive call do not appear. Activity calls are given as the source filed them. Unless noted, the call rests on the fitted dose curve; in most records, active means well fitted curve in the direction sought with a large enough effect; inconclusive means small, poorly fitted or top-dose-only effect, or another doubt; inactive means no such curve, though single readings can be large; an effect the other way counts as inactive or inconclusive.

How the values were obtained:
[1] = qHTS assay for small molecule disruptors of the mitochondrial membrane potential - 1 hr assay (AID 651754; calls by dose curve; further: on the % scale 0 is the no-effect control and ±100 the full control effect; nearly all actives have a fitted effect of over 35% in size)
Procedure, shortened: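 HepG2 cells, attached overnight, were exposed to compound for 1 hr at 37C, then stained 30 min with a potentiometric dye. Ratio of red aggregate (590nm) to green monomer (535nm) fluorescence reports membrane potential; collapse shifts signal toward green.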

[2] = qHTS assay for small molecule disruptors of the mitochondrial membrane potential - 5 hr assay (AID 651755; calls by dose curve; further: on the % scale 0 is the no-effect control and ±100 the full control effect; nearly all actives have a fitted effect of over 40% in size)
Procedure, shortened: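 HepG2 cells (2,000/well), attached overnight, exposed to compound 5 hr at 37C, then Mito-MPS dye 30 min. Fluorescence read for monomers (490/535 nm) and aggregates (540/590 nm).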

[3] = target: Tumor necrosis factor (Homo sapiens) (UniProt P01375); assay: qHTS assay to identify small molecules that stimulate Tumor Necrosis Factor-alpha (TNF-alpha) secretion (AID 651757; active means well fitted curve in the direction sought with a large enough effect in the signal ratio; the % refers to the signal ratio; further: 0% is about no effect)
Sequence of Tumor necrosis factor (Homo sapiens) (P01375 whole entry, looked up): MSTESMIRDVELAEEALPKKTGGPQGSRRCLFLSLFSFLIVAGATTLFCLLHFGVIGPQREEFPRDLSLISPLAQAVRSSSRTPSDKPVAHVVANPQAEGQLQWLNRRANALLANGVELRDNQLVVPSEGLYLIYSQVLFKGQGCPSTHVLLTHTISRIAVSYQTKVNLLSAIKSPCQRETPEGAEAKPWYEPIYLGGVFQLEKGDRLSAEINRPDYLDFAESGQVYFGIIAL
Procedure, shortened: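 THP-1 cells (3000/well) exposed to compounds 17 hrs at 37 C. Secreted TNF-alpha detected by HTRF with cryptate- and XL665-labeled anti-TNF-alpha antibodies after 3 hr at room temperature.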

[4] = qHTS assay for environmental chemicals that activate the Aryl hydrocarbon Receptor (AhR) signaling pathway (AID 651777); conditions: 1A2-DRE human hepatoma cells, luciferase, 24 h; activation: hits give high values; further: % of control where 0% means no effect; nearly all actives have a fitted effect of over 15% in size
Procedure, shortened: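 Following a 24 hr incubation with test chemicals at 37 C and 5% CO2, 1A2-DRE human hepatoma cells received One-Glo reagent; after 30 min at room temperature, luciferase output reflected CYP1A2 induction via AhR.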

[5] = target: Peroxisome proliferator-activated receptor alpha (Homo sapiens) (UniProt Q07869); assay: qHTS assay for small molecule agonists of the peroxisome proliferator-activated receptor alpha (PPARalpha) signaling pathway (AID 651778); conditions: PathHunter PPARalpha complementation, chemiluminescence, 6 h; hits give high values; further: % of control where 0% means no effect
Sequence of Peroxisome proliferator-activated receptor alpha (Homo sapiens) (Q07869 whole entry, looked up, the tested form may be a part): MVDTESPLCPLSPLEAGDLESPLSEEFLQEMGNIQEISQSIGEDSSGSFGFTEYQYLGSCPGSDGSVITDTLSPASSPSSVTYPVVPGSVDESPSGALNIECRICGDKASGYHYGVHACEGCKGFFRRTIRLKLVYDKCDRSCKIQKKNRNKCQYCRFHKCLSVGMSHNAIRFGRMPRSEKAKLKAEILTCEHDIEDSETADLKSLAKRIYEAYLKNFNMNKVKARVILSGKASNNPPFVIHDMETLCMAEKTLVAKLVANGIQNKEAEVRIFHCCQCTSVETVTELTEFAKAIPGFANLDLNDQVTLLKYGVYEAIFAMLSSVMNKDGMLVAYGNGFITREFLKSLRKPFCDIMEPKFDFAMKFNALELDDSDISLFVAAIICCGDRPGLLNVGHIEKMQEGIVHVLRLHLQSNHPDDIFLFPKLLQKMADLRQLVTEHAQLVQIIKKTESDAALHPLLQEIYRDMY
Procedure, shortened: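 Enzyme-fragment complementation assay in which ligand-bound PPARalpha translocates and forms an active enzyme that generates chemiluminescence. Cells were plated overnight, exposed to compound for 6 hr at 37 C, and then given detection reagent for 60 min at room temperature.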

[6] = target: Nuclear receptor ROR-gamma (Homo sapiens) (UniProt P51449); assay: qHTS assay for small molecule antagonists of the retinoid-related orphan receptor gamma (ROR-gamma) signaling pathway (AID 651802);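 further: luciferase reporter luminescence driven by ROR response element; series mostly up to about 92 µM; on the % scale 0 is the no-effect control and ±100 the full control effect; nearly all actives have a fitted effect of over 60% in size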
Sequence of Nuclear receptor ROR-gamma (Homo sapiens) (P51449 whole entry, looked up): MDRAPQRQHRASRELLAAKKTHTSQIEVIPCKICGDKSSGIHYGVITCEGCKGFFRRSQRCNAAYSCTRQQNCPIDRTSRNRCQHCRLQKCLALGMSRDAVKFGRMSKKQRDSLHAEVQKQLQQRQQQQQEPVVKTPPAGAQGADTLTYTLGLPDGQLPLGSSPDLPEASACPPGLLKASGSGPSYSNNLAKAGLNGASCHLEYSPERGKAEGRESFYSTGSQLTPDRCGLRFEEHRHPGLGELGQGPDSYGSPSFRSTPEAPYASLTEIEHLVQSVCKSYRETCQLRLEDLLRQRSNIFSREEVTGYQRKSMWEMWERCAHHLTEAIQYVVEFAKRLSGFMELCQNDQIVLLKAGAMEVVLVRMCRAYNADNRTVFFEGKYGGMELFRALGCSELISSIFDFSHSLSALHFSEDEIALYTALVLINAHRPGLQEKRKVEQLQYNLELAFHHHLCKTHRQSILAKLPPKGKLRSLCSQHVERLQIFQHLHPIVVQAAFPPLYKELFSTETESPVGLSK
Procedure, shortened: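 CHO cells with TET-inducible ROR-gamma and RORE-luciferase reporter, dosed then doxycycline-induced. After 16 h at 37C, One-Glo luminescence read; decreased signal indicates antagonism.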

[7] = qHTS assay for small molecule agonists of the antioxidant response element (ARE) signaling pathway measured by Nrf2-dependant transcriptional activity (AID 720636; active means well fitted curve in the direction sought with a large enough effect in the repeat runs; an effect the other way counts as inactive or inconclusive;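 further: HepG2 cells with an ARE-driven luciferase reporter; % of control where 0% means no effect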)
Procedure, shortened: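 ONE-Glo luminescence, read 30 min after reagent addition at room temperature, reflected ARE reporter activity in HepG2 cells that had been incubated with compound for 16 hr at 37 C in 1% dialyzed FBS.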

[8] = qHTS assay for small molecule antagonists of the retinoid-related orphan receptor gamma (ROR-gamma) signaling pathway - cell viability counter screen (AID 720652; active means well fitted curve in the direction sought with a large enough effect in the repeat runs; an effect the other way counts as inactive or inconclusive;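 further: series mostly up to about 92 µM; compound exposure lasted 16 hr before ATP read; on the % scale 0 is the no-effect control and ±100 the full control effect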)
Procedure, shortened: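 CHO cells carrying TET-inducible ROR and RORE-luciferase reporter, plated 5 hr, then dosed with compound plus doxycycline. After 16 hr at 37 C, viability read as intracellular ATP by CellTiter-Glo luminescence.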

[9] = qHTS assay for small molecule agonists of the antioxidant response element (ARE) signaling pathway measured by Nrf2-dependant transcriptional activity - cell viability counter screen (AID 720653; active means well fitted curve in the direction sought with a large enough effect in the repeat runs; an effect the other way counts as inactive or inconclusive; further: on the % scale 0 is the no-effect control and ±100 the full control effect); conditions: ARE-bla HepG2 viability, CellTiter-Glo ATP luminescence, 16 h; hits give low values
Procedure, shortened: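 ARE-bla HepG2 cells treated with compounds for 16 h at 37C; this counter screen measures viability as intracellular ATP by CellTiter-Glo luminescence after 30 min at room temperature.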

[10] = qHTS assay for cell viability of HEK293 cells (AID 743288); conditions: ATP luminescence (CellTiter-Glo), 18 h, hits give low values; further: on the % scale 0 is the no-effect control and ±100 the full control effect; nearly all actives have a fitted effect of over 50% in size
Procedure, shortened: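 Parental HEK293 cells, 2,000 per well, preincubated at least 5 h at 37 C, then exposed to compounds in DMSO for 18 h at 37 C. Viability by CellTiter-Glo ATP luminescence after 30 min at room temperature.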

[11] = qHTS assay for cell viability of the p53RE-bla HCT-116 cell line (AID 743292); further: on the % scale 0 is the no-effect control and ±100 the full control effect; nearly all actives have a fitted effect of over 55% in size
Procedure, shortened: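 After plating at 4,000 cells per well and a 5 h rest at 37 C, HCT-116 cells carrying p53RE-bla received test chemicals in DMSO. Sixteen hours later at 37 C, CellTiter-Glo was added and luminescence recorded following 30 min at room temperature.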

[12] = target: Nuclear receptor subfamily 1 group I member 2 (Rattus norvegicus) (UniProt Q9R1A7); assay: qHTS assay for small molecule activators of the rat pregnane X receptor (rPXR) signaling pathway (AID 651751; call rule not given here; further: 0% is about no effect); conditions: rPXR reporter cells, luciferase (One-Glo), 24 h
Sequence of Nuclear receptor subfamily 1 group I member 2 (Rattus norvegicus) (Q9R1A7 whole entry, looked up): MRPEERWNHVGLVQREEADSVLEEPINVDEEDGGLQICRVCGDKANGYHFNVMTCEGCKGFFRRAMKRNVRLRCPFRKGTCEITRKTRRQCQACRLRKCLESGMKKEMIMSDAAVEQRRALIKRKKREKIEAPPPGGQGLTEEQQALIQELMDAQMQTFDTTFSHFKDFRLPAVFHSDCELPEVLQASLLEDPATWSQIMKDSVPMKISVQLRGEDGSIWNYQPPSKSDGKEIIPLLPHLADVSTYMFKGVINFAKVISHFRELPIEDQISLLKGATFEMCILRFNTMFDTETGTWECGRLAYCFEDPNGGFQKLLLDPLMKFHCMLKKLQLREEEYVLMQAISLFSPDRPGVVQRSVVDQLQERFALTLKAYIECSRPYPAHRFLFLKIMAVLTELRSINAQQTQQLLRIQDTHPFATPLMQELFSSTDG

[13] = qHTS assay for small molecule activators of the human pregnane X receptor (PXR) signaling pathway (AID 720659; call rule not given here; further: 0% is about no effect)

CCC(C)(C)C(=O)O
inactive: Potency [1] | Potency [2] | Potency [3] | activation [4] 0.179% | max response [5] -5.15% | Potency [6] | outcome [7] | Potency [8] | max response [9] -0.295% | max response [10] -3.48% | Potency [11] | max response [12] 5.04% | outcome [13]

Cc1cccc2cccnc12
inactive: Potency [1] | Potency [2] | Potency [3] | activation [4] -0.26% | max response [5] 3.59% | Potency [6] | outcome [7] | Potency [8] | max response [9] -7.04% | max response [10] -0.0071% | max response [12] -0.272% | outcome [13]

O=C(O)c1cccc(Cl)c1Cl
inactive: Potency [1] | Potency [2] | Potency [3] | activation [4] -1.06% | max response [5] -2.92% | Potency [6] | outcome [7] | Potency [8] | max response [9] 3.31% | max response [10] 6.72% | Potency [11] | max response [12] -3.88% | outcome [13]

COC(=O)CS
inactive: Potency [1] | Potency [2] | Potency [3] | activation [4] -0.254% | max response [5] -1.38% | Potency [6] | outcome [7] | Potency [8] | max response [9] -0.555% | max response [10] 3.47% | Potency [11] | max response [12] -1.83% | outcome [13]

CCCCC(CC)COCC1CO1 (stereo not drawn)
inactive: Potency [1] | Potency [2] | Potency [3] | activation [4] -1.2% | max response [5] -0.684% | Potency [6] | outcome [7] | Potency [8] | max response [9] -19% | max response [10] 0.479% | Potency [11] | max response [12] 9.04% | outcome [13]

O=[N+]([O-])c1ccc(Cl)cc1Cl
inactive: Potency [1] | Potency [2] | Potency [3] | activation [4] -1.71% | max response [5] -1.04% | Potency [6] | outcome [7] | Potency [8] | max response [9] -19.5% | max response [10] 0.0931% | Potency [11] | max response [12] -0.131% | outcome [13]

CC(=O)Nc1ccc(N)cc1
inactive: Potency [1] | Potency [2] | Potency [3] | activation [4] -0.109% | max response [5] 0.154% | Potency [6] | outcome [7] | Potency [8] | max response [9] 2.9% | max response [10] -3.85% | max response [12] 9.42% | outcome [13]

Cc1ccc(Cl)cc1N
inactive: Potency [1] | Potency [2] | Potency [3] | activation [4] -0.729% | max response [5] -6.36% | Potency [6] | outcome [7] | Potency [8] | max response [9] 6.01% | max response [10] 3.66% | max response [12] 0.767% | outcome [13]

COc1ccc(N)c(C)c1
inactive: Potency [1] | Potency [2] | Potency [3] | activation [4] 1.75% | max response [5] -5.31% | Potency [6] | outcome [7] | Potency [8] | max response [9] -1.87% | max response [10] -3.7% | Potency [11] | max response [12] 7.59% | outcome [13]

CC(=O)CC(C)C
inactive: Potency [1] | Potency [2] | Potency [3] | activation [4] -0.041% | max response [5] -2.67% | Potency [6] | outcome [7] | Potency [8] | max response [9] 4.78% | max response [10] -6.25% | Potency [11] | max response [12] -2.17% | outcome [13]

CC(O)CC(C)O (stereo not drawn)
inactive: Potency [1] | Potency [2] | Potency [3] | activation [4] -0.953% | max response [5] -0.949% | Potency [6] | outcome [7] | Potency [8] | max response [9] -7.28% | max response [10] 7.82% | Potency [11] | max response [12] 6.25% | outcome [13]

c1ccc2[nH]cnc2c1
inactive: Potency [1] | Potency [2] | Potency [3] | activation [4] 1.2% | max response [5] -1.28% | Potency [6] | outcome [7] | Potency [8] | max response [9] -6.28% | max response [10] 3.37% | max response [12] 3.1% | outcome [13]

Cc1c(N)cccc1[N+](=O)[O-]
inactive: Potency [1] | Potency [2] | Potency [3] | activation [4] -0.541% | max response [5] -5.39% | Potency [6] | outcome [7] | Potency [8] | max response [9] 12.6% | max response [10] 11.6% | Potency [11] | max response [12] -0.458% | outcome [13]

C=CCCCCCC
inactive: Potency [1] | Potency [2] | Potency [3] | activation [4] 0.992% | max response [5] -3.21% | Potency [6] | outcome [7] | Potency [8] | max response [9] -7.1% | max response [10] 3.39% | Potency [11] | max response [12] 3.09% | outcome [13]
